Tb PYK inh = qHTS of Trypanosoma Brucei Inhibitors; Potency, µM (doses to about 76.8 µM), most hits filed as inhibitors; TbPYK enzyme, Kinase-Glo Plus ATP luminescence, 45 min; pyruvate kinase (Trypanosoma brucei), Q57TT1; 410,000 tested, 0.12% active; AID 624173, 2012; also: nearly all actives have a fitted effect of over 50% in size
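Luminescence from Kinase-Glo Plus, added after a 45-minute room-temperature reaction, served as the end-point read-out. The enzyme and substrate were preincubated with compound before ADP (130 uM final) initiated turnover. Concentration-effect curves came from normalized qHTS data.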
AMA1-RON2 inh = qHTS for Inhibitors of AMA1-RON; Towards Development of Antimalarial Drug Lead: Primary Screen; 360,000 tested, 0.2% active; Plasmodium falciparum AMA1 (3D7) - RON2 peptide interaction; AID 720542, 2013; Potency, µM (highest dose often 58.2 µM), most hits filed as inhibitors; AlphaScreen AMA1-biotinylated RON2 peptide binding; also: nearly all actives have a fitted effect of over 45% in size
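AMA1 (3D7) with his tag at 25 nM final met compounds first, then biotinylated RON2 peptide at 25 nM; detection used donor plus acceptor beads, 10 µg/mL apiece, read by AlphaScreen after 30 min at room temperature.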
FBPA Giardia inh = qHTS Assay for Inhibitors of Fructose-1,6-bisphosphate Aldolase from Giardia Lamblia; purified Giardia FBPA; Potency, µM (highest dose often 59.6 µM), hits mostly inhibitors; 290,000 tested, 0.71% active; also: nearly all actives have a fitted effect of over 55% in size
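40 nM FBPA preincubated 10 min at RT with compound (up to 57.5 uM final), then substrate plus GAPDH/TPI/NAD/arsenate coupling and diaphorase/resazurin added. Fluorescence read after 20 min at RT, 525/598 nm.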
LmPK inhibitor = qHTS Assay for Inhibitors of Leishmania Mexicana Pyruvate Kinase (LmPK); 290,000 tested, 0.37% active; Potency, µM (titrated, usually from 57.5 µM), most hits filed as inhibitors; purified LmPK, Kinase-Glo ATP luminescence, 1 h; Q27686
Target sequence (Q27686 whole entry, looked up): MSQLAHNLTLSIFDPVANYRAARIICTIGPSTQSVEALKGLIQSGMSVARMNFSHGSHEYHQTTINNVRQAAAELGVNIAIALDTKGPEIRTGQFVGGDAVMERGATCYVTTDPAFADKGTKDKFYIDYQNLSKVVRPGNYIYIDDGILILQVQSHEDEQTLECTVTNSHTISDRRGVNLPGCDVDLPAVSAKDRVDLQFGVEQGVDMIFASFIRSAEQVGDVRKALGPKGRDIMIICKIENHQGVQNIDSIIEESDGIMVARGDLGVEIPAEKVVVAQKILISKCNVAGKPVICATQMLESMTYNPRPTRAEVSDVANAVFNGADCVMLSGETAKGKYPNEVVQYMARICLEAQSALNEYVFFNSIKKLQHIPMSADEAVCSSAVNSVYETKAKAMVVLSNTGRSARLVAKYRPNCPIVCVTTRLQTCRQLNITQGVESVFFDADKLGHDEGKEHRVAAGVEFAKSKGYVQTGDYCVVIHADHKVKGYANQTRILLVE
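In 50 mM imidazole pH 7.2 with 7 mM MgCl2, LmPK (0.1 nM) turned over PEP (0.5 mM) and ADP (0.1 mM) for 1 h at room temperature. Luciferase read-out of ATP.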
NS1 function inh = qHTS Assay for Inhibitors of Influenza NS1 Protein Function; Potency, µM (doses to about 46.1 µM); 270,000 tested, 0.4% active; AID 2326, 2010; calls by dose curve; also: actives are rising curves; nearly all actives have a fitted effect of over 50% in size
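Growth recovery, yeast-based: influenza A NS1 expressed in S. cerevisiae causes slow growth, and suppressors are detected by OD600. The parent strain without NS1 is used as positive control.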
Flu NS1 inh = Assay for Inhibitors of Influenza NS1 Protein Function: Hit Validation | shares compounds with NS1 function inh | influenza NS1 function cell assay, 15-point titration | activity change, negative = inhibition, % at 32.9 µM | 1,400 tested, under 10 active | AID 492980, 2010; calls by dose curve
Numbers stand for hits; [ ] = another dose, or the depositor's remark. This is a sample that favours compounds with a hit; in the whole collection about 1.2% have one here. Unless noted, calls follow the shape of the dose curve; as a rule, active = well fitted curve in the direction sought with a large enough effect; inconclusive = small, poorly fitted or top-dose-only effect, or another doubt; inactive = no such curve, though single readings can be large; an effect the other way counts as inactive or inconclusive.

`O=C(Cn1cc(/C=N/NC(=O)c2cccc3ccccc23)c2ccccc21)Nc1ccc(F)cc1` gave Tb PYK inh inactive, AMA1-RON2 inh inactive, FBPA Giardia inh inactive, LmPK inhibitor inactive, NS1 function inh 10µM and Flu NS1 inh inactive.
For O=C(N/N=C/c1cn(Cc2ccccc2)c2ccccc12)c1cc(O)cc(O)c1 the results were Tb PYK inh inactive, AMA1-RON2 inh inactive, FBPA Giardia inh inactive, LmPK inhibitor inactive, NS1 function inh 14µM and Flu NS1 inh inactive.
For Cc1cc(C(=O)Nc2cccc3ccccc23)oc1C the results were Tb PYK inh inactive and AMA1-RON2 inh inactive.
Screening Cc1cc(C)nc(Nc2n[nH]c(COc3ccc4ccccc4c3)n2)n1 returned Tb PYK inh inactive, AMA1-RON2 inh inactive, FBPA Giardia inh inactive, LmPK inhibitor inactive, NS1 function inh 2µM and Flu NS1 inh inactive.
For CCn1c(N)nc2c1c(=O)n(C)c(=O)n2C the results were Tb PYK inh inactive, AMA1-RON2 inh inactive, FBPA Giardia inh inactive, LmPK inhibitor inactive and NS1 function inh inactive.
Screening CCOC(=O)CN[C@@H](C(=O)N1CC[C@H]1C(=O)NCc1ccc(/C(N)=N/O)cc1)C1CCCCC1 returned Tb PYK inh inactive.
For COc1ccc(/C=C2/C(=O)N(c3c(F)c(F)c(F)c(F)c3F)N=C2C)cc1 the results were Tb PYK inh inactive, AMA1-RON2 inh inactive, FBPA Giardia inh inactive, LmPK inhibitor inactive, NS1 function inh 11µM and Flu NS1 inh inactive.
Cc1c(NC(=O)OCCNC(=O)COc2ccc(Cl)cc2Cl)sc(=S)n1C was read as Tb PYK inh inactive, AMA1-RON2 inh inactive, FBPA Giardia inh inactive, LmPK inhibitor inactive, NS1 function inh inconclusive and Flu NS1 inh inactive.
CC(C)(Cl)[N+](=O)[O-] was read as Tb PYK inh inactive and AMA1-RON2 inh inactive.
Cc1ccc(C)c2[nH]c(=O)c(CN(Cc3ccc4c(c3)OCO4)Cc3nnnn3Cc3ccco3)cc12 was read as Tb PYK inh inactive, AMA1-RON2 inh inactive, FBPA Giardia inh inactive, LmPK inhibitor inactive, NS1 function inh 11µM and Flu NS1 inh inactive.
`N[C@@H](CP(=O)(O)O)C(=O)O` gave NS1 function inh inactive.
For CCCC(c1nnnn1CCC(C)C)N1CCC(C(N)=O)CC1 (stereo unspecified) the results were Tb PYK inh inactive, AMA1-RON2 inh inactive, FBPA Giardia inh inactive, LmPK inhibitor inactive, NS1 function inh 1.1µM and Flu NS1 inh inactive.
Screening COc1ccc2[nH]c(=O)c(CN(Cc3ccco3)Cc3nnnn3Cc3ccccc3)cc2c1 returned Tb PYK inh inactive, AMA1-RON2 inh inactive, FBPA Giardia inh inactive, LmPK inhibitor inactive, NS1 function inh 13µM and Flu NS1 inh inactive.
For Cc1ccc2cc(C3C(C#N)=C(N)Oc4c3ccc3cccnc43)c(=O)[nH]c2c1 (stereo unspecified) the results were Tb PYK inh inactive, AMA1-RON2 inh inactive, FBPA Giardia inh inconclusive, LmPK inhibitor inactive, NS1 function inh 2.8µM and Flu NS1 inh inactive.
O=C(Nn1c(SCc2cccc([N+](=O)[O-])c2)nc2ccccc2c1=O)c1ccccc1 was read as Tb PYK inh inactive, AMA1-RON2 inh inactive, FBPA Giardia inh inactive, LmPK inhibitor inactive, NS1 function inh 14µM and Flu NS1 inh inactive.
COc1ccc(OC)c(S(=O)(=O)N(C)CC(=O)O)c1 was read as Tb PYK inh inactive, AMA1-RON2 inh inactive, FBPA Giardia inh inactive, LmPK inhibitor inactive, NS1 function inh 1.8µM and Flu NS1 inh inactive.
For COc1ccc(-c2cnnc(CCCn3ccnc3-c3ccccc3)n2)cc1 the results were FBPA Giardia inh inactive[12.9 µM].
CCN(CC)c1ccc(/C=C2/C(=O)ON=C2C)cc1 was read as Tb PYK inh inactive, AMA1-RON2 inh inactive, FBPA Giardia inh inactive, LmPK inhibitor inactive and NS1 function inh inactive.
O=C(CSc1nnc(-c2c[nH]c3ccccc23)o1)N1c2ccccc2CCc2ccccc21 was read as Tb PYK inh inactive, AMA1-RON2 inh inactive, FBPA Giardia inh inactive, LmPK inhibitor inactive, NS1 function inh 4µM and Flu NS1 inh inconclusive.
Screening COc1ccc(C)cc1NC(=O)CN1C(=O)COc2ccc(S(=O)(=O)NC3CCCC3)cc21 returned Tb PYK inh inactive.
NNC(=O)c1oc2nc(-c3ccccc3)cc(-c3ccccc3)c2c1N was read as Tb PYK inh inactive, AMA1-RON2 inh inactive, FBPA Giardia inh inactive, LmPK inhibitor inactive, NS1 function inh 10µM and Flu NS1 inh inactive.
`O=C(CC1NCCNC1=O)Nc1ccc2c(c1)OCO2` (stereo unspecified) gave Tb PYK inh inactive, AMA1-RON2 inh inactive, FBPA Giardia inh inactive, LmPK inhibitor inactive, NS1 function inh 1.1µM and Flu NS1 inh inactive.
Screening COc1ccccc1NC(=O)Cn1c(=O)n(-c2ccccc2Cl)c(=O)c2sc3ccccc3c21 returned Tb PYK inh inactive.
`CC(C)=CCC/C(C)=C\CC/C(C)=C\CC/C=C(\C)CC/C=C(\C)CCC=C(C)C` gave Tb PYK inh inactive.
For S=c1[nH]nc(-c2cccs2)n1Cc1ccccc1 the results were Tb PYK inh inconclusive, AMA1-RON2 inh inactive, FBPA Giardia inh inactive, LmPK inhibitor inactive and NS1 function inh inactive.
CC(C)CO/N=C1/C[C@@H](O)[C@@H](O)[C@@H]2[C@H]3C(=O)N(c4ccc(F)cc4F)C(=O)[C@@H]3CC[C@@H]12 was read as FBPA Giardia inh inactive[12.9 µM].
For c1ccc(CNCCC(Cc2ccccc2)c2ccco2)cc1 (stereo unspecified) the results were Tb PYK inh inactive, AMA1-RON2 inh inactive, FBPA Giardia inh inactive, LmPK inhibitor inactive and NS1 function inh inactive.
`COC(=O)[C@H]1Cc2c([nH]c3ccccc23)CN1C(=O)COc1ccc2c(C)cc(=O)oc2c1` gave FBPA Giardia inh inactive.
CCCC12CN3CC(CCC)(CN(C1)C3c1ccc(OC(C)C)cc1)C2=O (stereo unspecified) was read as Tb PYK inh inactive.
Screening CCCCCCCCCCCCCCCC(=O)O[C@H]1[C@@H](O)[C@@H](O)[C@@H]([C@H](NC(=O)[C@@H]2C[C@@H](CCC)CN2C)[C@H](C)Cl)O[C@@H]1SC returned Tb PYK inh inactive.
